Reference: PubChem BioAssay (NCI)
Compounds without any hit were thinned out: in the full panel of roughly 83,000, 20% have a hit.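 Assay: single dose, 48 h. Readout: percent growth (0 = no net growth; negative = cell death). Active: <10.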 The source made the active and inactive calls.

Key:
Experiment in all cases: NCI-60 one-dose screen, 48 h (100 = growth as untreated, 0 = no growth, -100 = all killed)
Details in all cases: 10 µM unless noted
[1] = system: SK-MEL-2 melanoma
[2] = system: EKVX NSCLC
[3] = system: SN12C renal
[4] = system: UO-31 renal
[5] = system: TK-10 renal
[6] = system: ACHN renal
[7] = system: CAKI-1 renal
[8] = system: CCRF-CEM leukemia
[9] = system: MOLT-4 leukemia
[10] = system: A498 renal

Measured: growth

Cc1cc2nc(NC(=O)CN3CCN(CCN4C(=O)c5cccc6cccc(c56)C4=O)CC3)sc2cc1C
inactive: [1] 107% | [2] 82.1% | [3] 72.9% | [4] 68% | [5] 95% | [6] 85.1% | [7] 88% | [8] 71.5% | [9] 45%

O=C(O)c1ccc(N=CC(=O)c2ccc(-c3ccccc3)cc2)cc1
inactive: [1] 108% | [2] 99.3% | [3] 95.8% | [4] 93.5% | [5] 96.8% | [6] 96.2% | [7] 102% | [9] 99.9%
active: [8] -57.9%

Clc1ccc2c(NCCNc3nc(N4CCCCC4)nc4ccccc34)ccnc2c1
active: [1] -61.8% | [3] -2.91% | [4] -97.6% | [5] -32.5% | [6] -72.8% | [8] 0.574%
inactive: [2] 32.9% | [10] 75.8%

N#Cc1nnn(-c2ccc(S(N)(=O)=O)cc2)c1NC(=O)CCl
inactive: [1] 106% | [2] 91.4% | [3] 88.3% | [4] 86.5% | [5] 96.4% | [6] 108% | [10] 91.5% | [8] 88.8%

CC(=O)OCCC/C(=C/c1cc2ccccc2c2ccccc12)[N+](=O)[O-]
active: [1] -80.8% | [2] -31.7% | [3] -88.9% | [4] -97% | [5] -72.2% | [6] -91.7% | [10] -80.1% | [8] -36.1% | [9] -28.7%

CCCCn1c(-c2ccc(C(=O)O/N=C(\N)c3ccc4c(c3)OCO4)cc2)nc(-c2ccccc2)c1-c1ccccc1
inactive: [1] 84.9% | [2] 51.8% | [3] 39.3% | [5] 37.1% | [7] 11.5%
active: [4] -62.3% | [6] -85.8% | [8] -30% | [9] 7.23%

COc1cc(-c2nn(-c3ccc(C(=O)O)cc3)cc2C(=O)O)ccc1O
inactive: [1] 88.1% | [2] 76.4% | [3] 81.4% | [4] 56.1% | [5] 122% | [6] 44.8% | [10] 97.9% | [8] 67.9% | [9] 90%

CC1=C[C@H]2c3c(c(O)c(O)c4oc5c(C)cccc5c(=O)c34)[C@H](c3cc(O)c(O)c4oc5c(C)cccc5c(=O)c34)[C@H]2C(C)(C)C1
inactive: [1] 20.9% | [2] 23.5% | [3] 10.6% | [5] 31.2% | [6] 12.2% | [7] 12.5% | [8] 10.8%
active: [4] -27.2% | [9] 3.99%

Cc1nn(-c2cc(=O)[nH]c3ccccc23)c(N)c1C#N
inactive: [1] 103% | [2] 96.3% | [3] 101% | [4] 67.5% | [5] 112% | [6] 101% | [7] 87.5% | [8] 102% | [9] 106%

CCCCCCCCCCCCC[N+](C)(C)Cc1ccccc1
active: [1] -80.2% | [2] 3.49% | [3] -55.7% | [5] -59.5% | [8] -14.8% | [9] -10.1%
inactive: [4] 43.6% | [6] 16.8% | [7] 76.5%

Nc1n[nH]c2ccc([C@@H]3Nc4ccc5[nH]ncc5c4[C@H]4C5C=CC(C5)[C@@H]34)cc12 (stereo partly specified)
inactive: [1] 46.9% | [2] 37.7% | [3] 34.2% | [4] 44.5% | [5] 67.5% | [6] 24.4% | [7] 35.3% | [8] 19.6% | [9] 15.1%

OCC(O)c1nc2ccc3[nH]ncc3c2c2c1CCCC2 (stereo unspecified)
active: [1] 9.63% | [2] 5.55% | [4] 7.51% | [5] 4.51% | [6] 4.18% | [7] 7.54% | [8] 6.71% | [9] 1.37%
inactive: [3] 11.8%

NC(N)=N/N=C(/c1ccccc1)c1ccc(F)cc1
inactive: [2] 35.1% | [3] 17.2% | [5] 50.5% | [6] 29.3%
active: [1] -15.1% | [4] -8.69% | [10] -16.6% | [8] -14.3% | [9] -10.1%

NC(CSC(c1ccccc1)(c1ccccc1)c1ccc(Cl)cc1)C(=O)O (stereo unspecified)
inactive: [2] 27.1% | [3] 27.5% | [4] 65% | [5] 64.8% | [6] 53% | [10] 26.7%
active: [1] -9.63% | [8] 3.48% | [9] 6.35%

CN(C)c1ccc(N=Nc2ccccn2)c(O)c1
inactive: [1] 27.1% | [2] 17% | [3] 11.3% | [5] 38.9% | [10] 48.2%
active: [4] -8.47% | [6] 6.69% | [8] 2.26% | [9] 2.31%

CC1=C[C@H]2c3c(c(O)c(O)c4oc(-c5ccccc5)cc(=O)c34)[C@H](c3cc(O)c(O)c4oc(-c5ccccc5)cc(=O)c34)[C@H]2C(C)(C)C1
inactive: [2] 14.5% | [5] 28.4%
active: [1] -3.08% | [3] 1.79% | [4] -50.2% | [6] 2.25% | [7] -27% | [8] 4.65% | [9] 5.24%

CC(=O)c1cc2c(N)c(C(=O)Nc3cccc(F)c3C)sc2nc1C
inactive: [1] 68.5% | [2] 95.7% | [3] 95.1% | [4] 91.2% | [5] 100% | [6] 89.4% | [10] 43% | [8] 86.7% | [9] 79.1%

CC(C)(C)c1cc(/C=N\NC(=O)/C=C/C=C/c2ccc3c(c2)OCO3)c(O)c(C(C)(C)C)c1
inactive: [1] 89% | [2] 75% | [3] 87.6% | [4] 55.1% | [5] 96% | [6] 75.9% | [7] 71.9% | [8] 55.7% | [9] 74.7%

COc1ccc(C2C(C#N)=C(N)Oc3n[nH]c(-c4cccs4)c32)cc1I (stereo unspecified)
inactive: [1] 101% | [2] 96% | [3] 96.5% | [4] 81.8% | [5] 99.7% | [6] 98.5% | [10] 77.4% | [8] 76.3% | [9] 74.9%

Nc1n[nH]c2ccc([C@@H]3Nc4cc5c(cc4[C@H]4C6CCC(C6)[C@@H]34)C(=O)NC5)cc12 (stereo partly specified)
inactive: [1] 48.8% | [2] 48.9% | [3] 38.4% | [4] 54.9% | [5] 89.3% | [6] 34.4% | [7] 40.5% | [9] 14.7%

CCN(CC)c1ccc2c(c1)Oc1nc(N)c(C#N)c(N)c1C2Sc1ccc(SC)cc1 (stereo unspecified)
active: [1] -59.6% | [2] -3.97% | [3] -13.4% | [4] -79.8% | [5] -35.7% | [6] -46.5% | [8] -15.5%
inactive: [10] 90%

COc1ccc(/C=C2\Oc3cc(OCCCCN4CCCC4)ccc3C2=O)cc1
inactive: [1] 98.9% | [2] 91.5% | [3] 90.3% | [4] 68% | [5] 98.1% | [6] 95.5% | [7] 95% | [8] 13.8% | [9] 42.7%

Clc1ccc2c(NCCCCNc3nc(N4CCOCC4)nc4ccccc34)ccnc2c1
inactive: [1] 103% | [2] 45.2% | [10] 90.4% | [9] 17.6%
active: [3] -8.57% | [4] -89.7% | [5] -63.1% | [6] -67.5% | [8] -21.7%

CC1=C[C@H]2c3c(c(O)c(O)c4oc5ccccc5c(=O)c34)[C@H](c3cc(O)c(O)c4oc5ccccc5c(=O)c34)[C@H]2C(C)(C)C1
active: [1] 0.0517% | [3] 7.6% | [4] -74% | [6] 6.36% | [7] -24.7% | [9] 2.9%
inactive: [2] 18.7% | [5] 23.1%

CCOC(=O)c1c(C)oc2ncnc(N3CCN(C(=S)Nc4ccccc4)CC3)c12
inactive: [1] 95.3% | [2] 91.2% | [3] 92.7% | [4] 75.1% | [5] 100% | [6] 92% | [7] 79.6% | [8] 92.3% | [9] 91.3%

CC1C(/C=N/Nc2ccccc2)C(C#N)(C#N)C1(C#N)C#N (stereo unspecified)
inactive: [1] 85.2% | [2] 71.8% | [3] 86.5% | [4] 52% | [5] 130% | [6] 44.4% | [10] 99.9% | [8] 58% | [9] 67%

Cc1cc(N2CCSCC2)nc(NC2CCCC(Nc3ccnc4cc(Cl)ccc34)C2)n1 (stereo unspecified)
inactive: [2] 24.1% | [10] 22.9%
active: [1] -81% | [3] -29% | [4] -94% | [5] -57.9% | [6] -61.9% | [8] -20.5% | [9] -9.85%

CN1CCN(c2nc(NCCCCNc3ccnc4cc(Cl)ccc34)c3ccccc3n2)CC1
inactive: [1] 87.3% | [2] 80.7% | [3] 79.8% | [4] 46.1% | [5] 73% | [6] 74.3% | [10] 71.1% | [8] 35.3% | [9] 43.9%

CCOC(=O)c1cc(C(=O)c2ccc(O)c(O)c2)n2ccc(-c3ccn4c(C(=O)c5ccc(O)c(O)c5)cc(C(=O)OCC)c4c3)cc12
inactive: [1] 103% | [2] 94.9% | [3] 94.7% | [4] 63.4% | [5] 83.3% | [6] 97.4% | [10] 96.6% | [8] 84.5% | [9] 63.3%
